# Reference: paper PMC5913336, “True equilibrium measurement of transcription factor-DNA binding affinities using automated polarization microscopy”
# Molecular target: D (Drosophila melanogaster, UniProt Q24533 127-229)
# Test: FP; 33 mM phosphate pH 7.0, 90 mM NaCl, 0.01% Tween 20, 0.1 mM DTT, 0.5% agarose; room temperature
# Conditions: tags: N-GST (pGEX-6P-1, kept); dsDNA, one strand shown
# D, sequence (Q24533 127-229): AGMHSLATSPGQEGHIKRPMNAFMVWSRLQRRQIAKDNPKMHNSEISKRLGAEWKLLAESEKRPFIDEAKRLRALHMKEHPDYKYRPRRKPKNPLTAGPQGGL
Sequence,binding signal,Kd [nM]
GACCATTGTACTTG,8.66 Kd / Kd of best base at the position,
GACCATAGTTCTTG,40.3 Kd / Kd of best base at the position,
GACCATGGTTCTTG,39.1 Kd / Kd of best base at the position,
GACCATTGTTCATG,2.96 Kd / Kd of best base at the position,
GACCATTGTTATTG,3.41 Kd / Kd of best base at the position,
TACCATTGTTCTTG,1.36 Kd / Kd of best base at the position,
GAGCATTGTTCTTG,2.52 Kd / Kd of best base at the position,
GACCATTGTTCTTG,,~2.3
GATCATTGTTCTTG,2.05 Kd / Kd of best base at the position,
GACCATTGTTCGTG,3.61 Kd / Kd of best base at the position,
GCCCATTGTTCTTG,1.11 Kd / Kd of best base at the position,
GACCATTGTGCTTG,11.9 Kd / Kd of best base at the position,
GTCCATTGTTCTTG,1.08 Kd / Kd of best base at the position,
GACAATTGTTCTTG,10.4 Kd / Kd of best base at the position,
GACCAATGTTCTTG,44.4 Kd / Kd of best base at the position,
GACCACTGTTCTTG,40.3 Kd / Kd of best base at the position,
GACGATTGTTCTTG,12.4 Kd / Kd of best base at the position,
AACCATTGTTCTTG,1.37 Kd / Kd of best base at the position,
GACCATTGTTCTGG,1.95 Kd / Kd of best base at the position,

Sequence,binding signal,Kd [nM]
GACCATTGTCCTTG,8.08 Kd / Kd of best base at the position,
GACCATCGTTCTTG,34.5 Kd / Kd of best base at the position,
GACCATTGCTCTTG,46 Kd / Kd of best base at the position,
GACCTTTGTTCTTG,2.8 Kd / Kd of best base at the position,
GACCATTGTTCCTG,3.75 Kd / Kd of best base at the position,
GACCATTTTTCTTG,40.5 Kd / Kd of best base at the position,
GACCATTGTTCTTC,1.12 Kd / Kd of best base at the position,
GACCATTGTTCTTA,1.16 Kd / Kd of best base at the position,
GACCCTTGTTCTTG,32.5 Kd / Kd of best base at the position,
GACCAGTGTTCTTG,33 Kd / Kd of best base at the position,
GACTATTGTTCTTG,2.24 Kd / Kd of best base at the position,
GACCATTGTTCTAG,1.95 Kd / Kd of best base at the position,
GACCATTGATCTTG,31.7 Kd / Kd of best base at the position,
GACCATTGGTCTTG,54.3 Kd / Kd of best base at the position,
GACCATTGTTCTCG,1.79 Kd / Kd of best base at the position,
GACCGTTGTTCTTG,26 Kd / Kd of best base at the position,
GACCATTGTTGTTG,3.32 Kd / Kd of best base at the position,
GACCATTCTTCTTG,17.3 Kd / Kd of best base at the position,
